Experiment: activators of LNCaP cell differentiation, retest, confirmation, side scatter shift, flow cytometry (AID 1069);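 also: LNCaP human prostate cancer cells in low-serum medium with charcoal-stripped FBS; percent of cells with raised granularity gated so DMSO controls show 10%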
Details: 4 d, side scatter shift, at 10 µM, stronger effect = higher value

**Q.** With `O=C(NCCCN1CCN(c2cccc(Cl)c2)CC1)c1cccc(N2CCCC2=O)c1` as the compound, how does the side scatter shift read?
**A.** 7.7%

**Q.** Which side scatter shift does the source give for `Nc1ccccc1NC(=O)c1ccccc1N` here?
**A.** 2.1%

**Q.** Which side scatter shift does the source give for `CC(C)(C)c1ccc(C(O)CCCN2CCC(C(O)(c3ccccc3)c3ccccc3)CC2)cc1` (stereo not drawn) here?
**A.** 14.8%

**Q.** For `Cc1ccc(NC(=O)CCNS(=O)(=O)c2ccc3c(c2)oc(=O)n3C)c(C)c1`, which side scatter shift is on record?
**A.** 5.85%

**Q.** Which side scatter shift does the source give for `CCCS(=O)(=O)N1CCCC(C(=O)NCCCN2CCN(c3cccc(Cl)c3)CC2)C1` (stereo not drawn) here?
**A.** 6.55%

**Q.** For `Cc1oc(-c2ccc(Cl)cc2)nc1CN1CCC(C(=O)N2CCN(Cc3ccccc3)CC2)CC1`, which side scatter shift is on record?
**A.** 53.7%

**Q.** With `CCOC(=O)Cn1nc(-c2ccc(Cl)cc2)cc1N` as the compound, how does the side scatter shift read?
**A.** 4.7%

**Q.** With `O=C(Cc1ccc(-n2cccc2)cc1)NCc1cccs1` as the compound, how does the side scatter shift read?
**A.** 13.2%

**Q.** With `Cc1ccc(Cn2c(C(=O)NCCCN3CCOCC3)cc3sccc32)cc1` as the compound, how does the side scatter shift read?
**A.** 10.8%

**Q.** For `Cc1ccccc1-c1nc(CN2CCC(C(=O)NCCCN3CCCC3)CC2)c(C)o1`, which side scatter shift is on record?
**A.** 19.4%

**Q.** For `Cc1oc(-c2ccccc2F)nc1CN1CCC(C(=O)NCc2ccco2)CC1`, which side scatter shift is on record?
**A.** 3%

**Q.** With `O=C(Cn1cc2c(n1)CCCC2)NCCCN1CCN(c2ccccc2F)CC1` as the compound, how does the side scatter shift read?
**A.** 4.95%

**Q.** For `Cc1ccc(C(=O)/C=C/Nc2cccc(O)c2)cc1`, which side scatter shift is on record?
**A.** 4.85%

**Q.** With `COc1ccc(/C=N/c2nc3ccccc3n2C)cc1OC` as the compound, how does the side scatter shift read?
**A.** 6.6%

**Q.** With `CCCCC(=O)NCCc1ccc(S(N)(=O)=O)cc1` as the compound, how does the side scatter shift read?
**A.** 11.9%

**Q.** Which side scatter shift does the source give for `CC(C)(C)C1CCc2onc(C(=O)Nc3cnn(Cc4ccc(F)cc4)c3)c2C1` (stereo not drawn) here?
**A.** 3.7%

**Q.** Which side scatter shift does the source give for `CCN(CC)CCNC(=O)c1ccc(N2CCCCC2)c(NS(=O)(=O)c2ccc(C)cc2)c1` here?
**A.** 38.6%

**Q.** For `Cc1onc(-c2ccccc2Cl)c1C(=O)N(C)C1CCCCC1`, which side scatter shift is on record?
**A.** 5.1%

**Q.** Which side scatter shift does the source give for `CCOC(=O)C1=C(C)N=c2s/c(=C\c3ccncc3)c(=O)n2C1c1ccc2c(c1)OCO2` (stereo not drawn) here?
**A.** 6.4%

**Q.** With `CN(C)c1ccc(-c2nn3c(-c4ccc(Cl)cc4Cl)nnc3s2)cc1` as the compound, how does the side scatter shift read?
**A.** 4.15%

**Q.** With `CN1CCN(c2cc3c(c4c2[nH]c2ccccc24)C(=O)CC(C)(C)C3)CC1` as the compound, how does the side scatter shift read?
**A.** 56.2%

**Q.** Which side scatter shift does the source give for `CN(CC(=O)Nc1ccc2c(c1)OCCO2)S(=O)(=O)c1cccc2cccnc12` here?
**A.** 3.95%

**Q.** For `COc1cc(C(=O)NCc2nnc(SCC(=O)NCc3ccccc3)o2)cc(OC)c1OC`, which side scatter shift is on record?
**A.** 7.7%

**Q.** Which side scatter shift does the source give for `O=C(CSc1nc2c(c(=O)n1-c1ccc(F)cc1)SCC2)NCC1CCCO1` (stereo not drawn) here?
**A.** 3.9%

**Q.** For `Cc1cc(NC(=O)c2noc3c2CCc2ccccc2-3)n(-c2ccccc2)n1`, which side scatter shift is on record?
**A.** 12.4%

**Q.** Which side scatter shift does the source give for `COc1ccc(-c2cc(C(F)(F)F)nc(N3CCN(c4ccc(F)cc4)CC3)n2)cc1OC` here?
**A.** 3.05%

**Q.** Which side scatter shift does the source give for `CCN1CCN(C(c2cccs2)C(C)NS(=O)(=O)c2ccc(Br)cc2)CC1` (stereo not drawn) here?
**A.** 17.8%

**Q.** Which side scatter shift does the source give for `Cn1c(=O)cc(SCC(=O)NCCCN2CCN(c3ccccc3F)CC2)c2ccccc21` here?
**A.** 12.8%

**Q.** With `CCOC(=O)c1cc2c(=O)n3ccccc3nc2n(CCCOC)c1=NC(=O)c1cccnc1` as the compound, how does the side scatter shift read?
**A.** 5.75%

**Q.** Which side scatter shift does the source give for `Cn1cc(CNC(=O)C2c3ccccc3Oc3ccccc32)cn1` here?
**A.** 3%

**Q.** With `Cn1c(C(=O)NCCCN2CCN(c3ccccc3F)CC2)cc2c(=O)n(C)c3ccccc3c21` as the compound, how does the side scatter shift read?
**A.** 7.65%

**Q.** For `CCN1CCN(c2cc(C)c3cc(NC(=O)c4ccc(Br)o4)ccc3n2)CC1`, which side scatter shift is on record?
**A.** 32.8%

**Q.** With `Cc1ccccc1-c1nc(CN2CCC(C(=O)NCCC3=CCCCC3)CC2)c(C)o1` as the compound, how does the side scatter shift read?
**A.** 24.8%

**Q.** With `CCn1c(SCC(=O)Nc2ccccc2F)nc2c(c1=O)SC(C)C2` (stereo not drawn) as the compound, how does the side scatter shift read?
**A.** 0.85%

**Q.** With `Cc1oc(-c2ccccc2F)nc1CN1CCC(C(=O)NCc2cccnc2)CC1` as the compound, how does the side scatter shift read?
**A.** 3.9%

**Q.** Which side scatter shift does the source give for `Cc1ccccc1-c1nc(CN2CCC(C(=O)NCc3cccnc3)CC2)c(C)o1` here?
**A.** 1.35%

**Q.** For `COc1ccccc1CNC(=O)C1CCN(Cc2nc(-c3cccc(Cl)c3)oc2C)CC1`, which side scatter shift is on record?
**A.** 3.35%

**Q.** Which side scatter shift does the source give for `Cc1ccc(OCC(O)Cn2c(=N)n(CCN3CCCCC3)c3ccccc32)cc1` (stereo not drawn) here?
**A.** 65.5%
